Giardia killer: Giardia lamblia killing. Giardia lamblia trophozoite viability. activity change, % at 7.66 µM, hits read low. 340,000 tested, 0.15% active; in the data active = activity change below about -80%; inconclusive = between about -30% and that limit;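 also: parasites exposed to compound for two days anaerobically before the ATP read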
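Trophozoite viability was measured as ATP-dependent luminescence, read 15-30 min after reagent addition. Before that, parasites at 100 cells/well were exposed to compounds for 48 h, anaerobically, at 37 deg C.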
IL1B secr inh: inhibitors of inflammasome signaling (IL-1 beta secretion); THP-1 LPS/ATP IL-1B secretion, AlphaLISA, 16 h; active compounds read low; activity change, % at 57.5 µM; 360,000 tested, 4.7% active; AID 743279; in the data active = activity change below about -50%; inconclusive = mostly about -30% to -49%
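Secreted IL-1B measured by AlphaLISA bead assay after 16 h compound exposure of THP-1 cells; compounds (final up to 57.5 uM) added 1 h before LPS (250 ng/mL) and ATP (1.25 mM) stimulation; lower signal means less secretion.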
ELG1 repair inh: ELG1-dependent DNA repair inhibition; HEK293T ELG1-luciferase reporter, luminescence, 16 h; DNA damage induced by 5-fluorouridine; Potency, µM (series often up to 46.1 µM), inactives show at the top dose activity change, negative = inhibition, most hits filed as inhibitors; 330,000 tested, 2.3% active; AID 504467; also: potency is read from the fitted curve at half-maximal effect; nearly all actives have a fitted effect of over 55% in size
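Overnight (16 hr) co-exposure of 2,000 cells/well to 5-fluorouridine and compound at 37 °C preceded detection. Luciferase was quantified via ONE-Glo luminescence; loss of signal denotes inhibition.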
DT40 TDP1 CPT: growth inhibition of DT40 Tdp1-/-;hTDP1 cells with camptothecin (screen for TDP1 inhibitors) | AID 686979 | Potency, µM (titrated, usually from 46.2 µM), without a hit: top-dose activity change, negative = growth inhibition, most hits filed as inhibitors | chicken DT40 Tdp1-/-;hTDP1 cells + 20 nM CPT, ATP luminescence, 48 h | 420,000 tested, 12% active; also: potency is read from the fitted curve at half-maximal effect; nearly all actives have a fitted effect of over 55% in size
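Chicken DT40 Tdp1-/- cells stably complemented with human TDP1 were seeded at 400 cells/well in medium containing 20 nM camptothecin, exposed to pin-transferred compounds, and grown at 37 °C for at least 48 hr. Viability was read as ATP luminescence.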
TDP1 inh: inhibitors of human tyrosyl-DNA phosphodiesterase TDP1; 350,000 tested, 0.28% active; Potency, µM (titrated, usually from 130 µM), for inactives: at the highest dose activity change, negative = inhibition, most hits filed as inhibitors; recombinant TDP1, AlphaScreen DNA substrate cleavage; AID 485290; Q9NUW8; also: potency is read from the fitted curve at half-maximal effect; nearly all actives have a fitted effect of over 40% in size
Target sequence (Q9NUW8 whole entry, looked up): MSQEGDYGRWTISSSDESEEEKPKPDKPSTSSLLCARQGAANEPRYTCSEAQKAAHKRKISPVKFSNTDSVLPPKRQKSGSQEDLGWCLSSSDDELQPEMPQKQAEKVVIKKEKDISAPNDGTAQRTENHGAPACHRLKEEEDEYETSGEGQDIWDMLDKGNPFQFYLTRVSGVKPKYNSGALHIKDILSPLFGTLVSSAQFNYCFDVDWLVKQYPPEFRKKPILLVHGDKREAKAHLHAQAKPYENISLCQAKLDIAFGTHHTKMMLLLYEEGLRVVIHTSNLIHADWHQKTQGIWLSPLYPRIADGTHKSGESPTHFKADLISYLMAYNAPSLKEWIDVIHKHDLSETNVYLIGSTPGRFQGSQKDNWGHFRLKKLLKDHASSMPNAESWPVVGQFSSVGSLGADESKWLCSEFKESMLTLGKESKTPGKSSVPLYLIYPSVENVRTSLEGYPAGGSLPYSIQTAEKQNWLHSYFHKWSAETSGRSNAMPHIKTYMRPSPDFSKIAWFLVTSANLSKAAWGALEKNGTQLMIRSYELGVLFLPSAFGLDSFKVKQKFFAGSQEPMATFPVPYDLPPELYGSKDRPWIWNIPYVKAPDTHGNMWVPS
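Recombinant E. coli-expressed Tdp1 (1 nM) preincubated with compound 15 min at RT, then 5'-biotin/3'-phosphotyrosine-FITC DNA substrate (15 nM) added for 5 min. AlphaScreen beads (10 ug/ml) added, 10 min RT; tyrosine-FITC cleavage read as signal loss.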
TDP1 cell noCPT: qHTS for Inhibitors of human tyrosyl-DNA phosphodiesterase 1 (TDP1): qHTS in cells in absence of CPT; DT40 Tdp1-/- hTDP1 cells, no CPT, ATP luminescence, 48 h; Potency, µM (series often up to 46.2 µM), without a hit: at the top dose activity change, negative = growth inhibition, hits mostly inhibitors; 420,000 tested, 15% active; also: potency is read from the fitted curve at half-maximal effect; nearly all actives have a fitted effect of over 55% in size
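Luminescent ATP content (CellTiter-Glo) served as the growth readout. Knockout chicken DT40 cells expressing human TDP1 were exposed to compounds without camptothecin for a minimum 48 hr at 37 °C.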
* marks the source's active call; other numbers are inactive results; ? = inconclusive; . = not tested or not shown; ! = not active in a repeat; [ ] = dose if it differs, or a comment. Compounds with a hit are over-represented: about 19% of the library has one in this group of screens. Unless noted, calls follow the shape of the dose curve; as a rule, active = well fitted curve in the direction sought with a large enough effect; inconclusive = small, poorly fitted or top-dose-only effect, or another doubt; inactive = no such curve, though single readings can be large; an effect the other way counts as inactive or inconclusive. % is scaled to controls: 0 for no effect and ±100 for the full control effect.

SMILES	Giardia killer	IL1B secr inh	ELG1 repair inh	DT40 TDP1 CPT	TDP1 inh	TDP1 cell noCPT
C=CCN1C(=O)C2(C(C(=O)OCC)=C(N)Oc3ccccc32)C2=C1CCCC2=O (stereo not given)	-12	23	3%	0%	2%	-15%
O=S(=O)(c1ccc(O)cc1)c1ccc(O)cc1	5	4	3%	7%	.	0%
COc1ccc(OC(=O)Nc2ccccc2)cc1	2	-12	?	-16%	1%	-17%
CCN(CC)C(=O)c1ccc(NC(=O)c2ccc(N3CCCC3=O)cc2)cc1	-15	-14	17%	9%	2%	-4%
Cc1ccc(NC(=O)NCc2ccc3c(c2)CCN3C(=O)c2ccccc2)c(Cl)c1	.	.	.	?	4%	23µM*
CC1CC(C)C(=O)[C@H](C(O)CC2CC(=O)NC(=O)C2)C1 (stereo not given in full)	.	.	.	0.29µM*	-10%[56.1 µM]	0.073µM*
CC(NC(C)(C)C)C(=O)c1cccc(Cl)c1 (stereo not given)	-2	20	23%	-3%	5%	16µM*!
Cc1ccc(Cn2c(=O)n(CCCCC(=O)NCc3ccccc3Cl)c(=O)c3ccccc32)cc1	.	.	.	4.6µM*	0%	5.2µM*
CN1CCN(c2cc(N3CCCC3)c([N+](=O)[O-])cc2F)CC1	5	?	?	-26%	4%	?
Cc1cccc(C)c1-n1nnnc1C(c1cc2ccccc2o1)N1CCC(n2c(=O)[nH]c3ccccc32)CC1 (stereo not given)	.	-23	.	1.5µM*	.	1.3µM*
COC(=O)C1=C(c2ccc(C(C)=O)cc2)C[C@@H]2CC[C@H]1N2C	-24	43	25%	-1%	0%	-3%
O=C(Nc1ccc(-c2nc3ccccc3c(=O)o2)cc1)c1ccco1	?	7	?	0%	3%	6%
COc1cc(C)cc(CN2CC=C(c3ccccc3)CC2)c1O	-13	-13	-5%	16µM*	8%	?
CC(C)COP(=O)(OCC(C)C)C(Nc1ccccc1)c1ccccc1 (stereo not given)	-4	-58*	?	?	1%	?
O=C(Nc1ccccc1)C1=C[C@H](c2ccccc2)C[C@H](OCCCCO)O1	6	-19	.	16µM*	.	?
Cc1nnc2n1-c1sc(Br)cc1C(c1ccccc1Cl)=NC2	.	.	.	-18%	.	?
COc1ccc2nc(NC(=O)CCNS(=O)(=O)c3ccc4c(c3)oc(=O)n4C)sc2c1	1	21	20%	-27%	3%	?
CCCCCn1c(=O)c(C(=O)Nc2cccc(C)n2)c(O)c2ccccc21	-15	33	18%	29%	.	?
COc1ccc(OCC(=O)N2CCN(C/C=C/c3ccccc3)CC2)cc1	0	-2	?	?	1%	?
O=C1CN=C(c2cccc(Br)c2)c2cc(Br)ccc2N1	-22	?	?	-4%	.	16µM*
C[C@]12CC[C@H]3[C@@H](C[C@H](F)C4=CC(=O)CC[C@@]43C)[C@@H]1CC[C@@H]2O	.	.	.	?	12%	?
O=[N+]([O-])c1ccc(NCc2ccc(Cl)cc2)c2ccncc12	19	-57*	-7%	23µM*	.	21µM*
O=C(CSc1ccc(-c2ccco2)nn1)Nc1ccccc1	8	15	?	-3%	3%	?
CC[C@]1(O)CC(O[C@@H]2CC(N(C)C)C(O)C(C)O2)c2c(cc3c(c2O)C(=O)c2c(O)cccc2C3=O)C1C(=O)OC (stereo not given in full)	.	.	.	0.82µM*	9%	0.58µM*
CCCCCCCCCCCCCCCCCC[N+](C)(C)CCC[Si](OC)(OC)OC	.	.	.	24µM*	4%	12µM*
SMILES	Giardia killer	IL1B secr inh	ELG1 repair inh	DT40 TDP1 CPT	TDP1 inh	TDP1 cell noCPT
Cc1ccccc1-n1c(O)c(C=Nc2ccc(N(C)C)cc2)c(=O)[nH]c1=O	4	-3	18%	23µM*	0%	18µM*
COc1ccc(OC)c(NC(=O)Cn2cc(C(=O)c3ccccc3)c3ccccc32)c1	.	.	.	?	6%	?
COc1ccc(F)cc1CN1CCN(C(=O)CCC(=O)Nc2nnc(CC(C)C)s2)CC1	2	22	-1%	?	4%	?
CC(C)CN1CC[C@@]2(CCCN(C(=O)c3ccncc3)C2)C1	.	.	.	14%	.	0%
COc1cc2c(cc1OC)[C@@H]1C(=O)c3ccc(OC)c(CC=C(C)C)c3OC1CO2 (stereo not given in full)	.	.	.	2.9µM*	16%[56.1 µM]	1.6µM*
CC(C)(C)n1cc(C(=O)c2ccccc2)cc1-c1ccccc1	7	18	-5%	26µM*	12%	?
CN1[C@@H]2CC[C@H]1CC(O[C@@H](c1ccccc1)c1ccc(Cl)cc1)C2 (stereo not given in full)	.	.	.	2.7µM*	12%	4.2µM*
CC(=O)OC1CC2(O)C3CCC4CC(O)CCC4(C)C3CCC2(C)C1C1=CC(=O)OC1 (stereo not given)	12	-80*	.	?	.	8.2µM*
C=C[C@@H]1C[C@@]1(C)[C@@H](NP(=O)(c1ccccc1)c1ccccc1)c1ccccc1	18	-5	-9%	?	1%	15µM*
COc1ccc2c(c1)c(CCN)c(C)n2Cc1ccccc1	-10	-52*	0%	?	.	21µM*
CCCCNC(C)(C)[P+](=O)O	.	.	.	-4%	.	7%

Screening results deposited in PubChem BioAssay by National Center for Advancing Translational Sciences (NCATS).
